eIF4E-4G inh: eIF4E/eIF4G interaction inhibition in translation initiation; P63073+Q04637; TR-FRET eIF4E-eIF4GI(517-606) binding, 2 h; inhibition, % at 21.7 µM; 0.37% of 220,000 active; AID 782;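 active = inhibition above about 30%, limit read from the data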;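 also: 0% = full FRET control wells and 100% = background wells lacking eIF4GI fragment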
Pf gamet viab: kills late stage P. falciparum gametocytes; P. falciparum stage V gametocytes, ATP luminescence, 24 h; inhibition, % at 10.9 µM; 0.065% of 150,000 active;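 active = inhibition above the mean plus 3 SD of compounds within the control limits, set per campaign, cut at about 38% in these data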;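 also: 0% = DMSO wells and 100% = medium only without gametocytes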
Mcl1-Bid inh: disrupts binding of human Mcl-1 to Bid peptide; Q07820; TR-FRET Mcl-1/Bid-Dy647 peptide binding, 1536-well; inhibition, % at 21.7 µM; 0.97% of 220,000 active;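 active = compounds that cut the binding signal by more than half at the single screening dose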;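 also: His-tagged Mcl-1 with europium anti-His antibody binding Bid BH3 peptide; 0% = Mcl-1 plus peptide wells and 100% = peptide-only wells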
Target sequence (Q07820 whole entry, looked up): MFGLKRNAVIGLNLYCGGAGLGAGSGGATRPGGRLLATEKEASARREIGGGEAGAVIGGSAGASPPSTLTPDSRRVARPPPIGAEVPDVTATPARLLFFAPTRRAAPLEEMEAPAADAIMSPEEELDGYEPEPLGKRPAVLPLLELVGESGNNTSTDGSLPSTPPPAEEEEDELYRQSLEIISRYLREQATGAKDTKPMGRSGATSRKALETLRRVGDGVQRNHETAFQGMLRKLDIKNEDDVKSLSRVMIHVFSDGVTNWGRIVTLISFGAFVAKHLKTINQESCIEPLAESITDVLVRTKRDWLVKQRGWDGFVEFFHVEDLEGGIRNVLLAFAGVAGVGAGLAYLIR
14-3-3 Bad inh: disrupts binding of bovine 14-3-3 zeta to phospho-Bad peptide; P63103; TR-FRET 14-3-3zeta/Dy647-pBad peptide displacement, 1 h; inhibition, % at 21.7 µM; 0.71% of 220,000 active; AID 781;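 active = inhibition above about 70%, limit read from the data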;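 also: 0% = full 14-3-3 plus peptide FRET controls and 100% = background without 14-3-3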
Target sequence (P63103 whole entry, looked up): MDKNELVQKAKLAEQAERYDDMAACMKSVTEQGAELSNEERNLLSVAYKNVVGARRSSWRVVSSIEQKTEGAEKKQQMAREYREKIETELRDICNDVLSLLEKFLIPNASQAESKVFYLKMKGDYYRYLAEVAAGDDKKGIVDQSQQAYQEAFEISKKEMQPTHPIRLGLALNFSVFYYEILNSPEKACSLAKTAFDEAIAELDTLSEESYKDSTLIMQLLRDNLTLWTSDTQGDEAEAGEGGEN
Bim-Mcl-1: inhibitors of Bim-Mcl-1 interaction, human; Q07820; Bead-based flow cytometry, Bim peptide-Mcl-1 binding; inhibition, % at 10 µM; 0.1% of 190,000 active; AID 1009; in the data active = inhibition above about 40%;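 also: 0% = no compound tracer wells and 100% = peptide blocker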
Mcl1-Noxa inh: Mcl-1/Noxa interaction inhibition. Q07820. TR-FRET Mcl-1/Noxa peptide binding, 2 h. inhibition, % at 21.7 µM. 1.5% of 220,000 active. AID 1022;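 active = compounds that cut the protein-peptide binding signal by more than 50% relative to plate controls in a single-dose test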;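 also: His-tagged Mcl-1 with rhodamine Noxa BH3 peptide and terbium anti-His antibody; 0% = Mcl-1 plus Noxa peptide wells and 100% = peptide-only wells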
* marks the source's active call; other numbers are inactive results; . = no result shown; [ ] = dose if it differs, or a comment. Compounds with a hit are over-represented: about 2.7% of the library has one in this group of screens.

SMILES	eIF4E-4G inh	Pf gamet viab	Mcl1-Bid inh	14-3-3 Bad inh	Bim-Mcl-1	Mcl1-Noxa inh
N#Cc1ccc(CSc2nnc(NC(=O)c3ccc4ncsc4c3)s2)cc1	75*	3	-82	86*	-6	-97
COC(=O)N/N=C/c1cc(OC)c(O)c([N+](=O)[O-])c1	0	-7	-23	-18	-3	32
Cc1ccc(S(=O)(=O)N(c2ccccc2)C2CCS(=O)(=O)C2)cc1 (configuration not stated)	5	3	-30	4	-4	0
C=CCNCCCOc1ccc(Cl)cc1C(C)(C)C	-2	-6	33	65	2	28
O=C(NNc1c(Cl)cccc1Cl)c1cccs1	5	5	3	91*	.	8
Cc1cc(C(=O)NCCCN(C)C)c2ccccc2n1	3	.	2	-3	52*	1
Oc1ccc(C2Nc3cccc4cccc(c34)N2)c(O)c1	23	.	19	-13	7	103*
COc1cccc(CNC(=O)C2CCN(S(=O)(=O)c3ccccc3)CC2)c1	-6	-18	-13	-3	1	6
Cc1ccccc1NCC(=O)N=Nc1c(O)[nH]c2ccc([N+](=O)[O-])cc12	1	-2	-30	-16	.	53*
CCOC(=O)c1c(CS(=O)(=O)c2ccccc2)n(C)c2cc(Br)c(O)c(CN(C)C)c12	1	.	-26	1	0	62*
CCn1c(SCC(=O)Nc2ccc3c(c2)oc2ccccc23)nnc1-c1ccc(N)cc1	5	-20	58*	66	2	56*
C=C(C)C(=O)Nc1cccc(C2=NOC3(C2)C[C@@H](C(N)=O)N(C(=O)CC(c2ccccc2)c2ccccc2)C3)c1 (some centres not stated)	2	7	-56	29	.	56*
Cc1ccc(C2C3C(=O)N(c4ccccc4)C(=O)C3N3CCCN23)cc1 (configuration not stated)	3	-39	-22	-4	.	-11
COc1ccc(Cl)cc1NC(=O)C(OC)c1ccccc1 (configuration not stated)	2	.	27	87*	-2	29
CCCN(C(=O)COc1ccc(Cl)cc1Cl)c1c(N)n(Cc2ccccc2)c(=O)[nH]c1=O	-1	4	-31	-2	0	13
Fc1ccc(NC(=S)NCCc2ccccn2)cc1	3	.	-39	-6	1	5
CN(C)c1ccc(C(CNC(=O)c2ccccc2F)c2c[nH]c3ccccc23)cc1 (configuration not stated)	-2	.	-2	-1	27	66*
COc1ccc(OC)c(NC(=O)COC(=O)c2c3c(nc4ccccc24)CCCC3)c1	-4	.	-3	-2	-2	9
CC1CN(c2ccc(Oc3ccccc3)cc2)c2nc3c(c(=O)n(CC(N)=O)c(=O)n3C)n2C1 (configuration not stated)	95*	.	-107	0	.	25
Cc1ccccc1CSc1nc2ccccc2c(=O)[nH]1	-2	3	-20	6	-2	10
COc1cc(CN2CCC(C(=O)N3CCN(c4ccccc4F)CC3)CC2)cc(OC)c1O	10	-2	51*	54	0	29
CCC1(C)Cc2ccccc2/C(=C/C(=O)N2CCCCC2)N1 (configuration not stated)	4	.	-84	77*	-1	9
O=C(O)c1ccc(Cl)c(S(=O)(=O)Nc2ccc3[nH]c(=O)[nH]c3c2)c1	12	-18	-3	7	.	56*
O=C(NC1CCCC1)c1c[nH]c2ccc(F)cc2c1=O	7	8	-11	5	-1	-4
O=C(NC(Cc1ccccc1)C(=O)O)c1ccc(S(=O)(=O)N2CCCC2)cc1 (configuration not stated)	3	-5	5	0	-3	20
SMILES	eIF4E-4G inh	Pf gamet viab	Mcl1-Bid inh	14-3-3 Bad inh	Bim-Mcl-1	Mcl1-Noxa inh
Oc1ccccc1NCC(O)Cn1ccc2ccccc21 (configuration not stated)	9	-14	33	41	1	74*
CCCCCc1nnc(NC(=O)Cc2cccs2)s1	-1	.	7	-11	0	67*
COc1ccc(NC(C)C(=O)Nc2ccc(C(C)(C)C)cc2)cc1Cl (configuration not stated)	4	.	3	10	0	10
CCOc1ccccc1C(=O)N1CCN=C1SCc1cccnc1	7	.	-18	-2	1	13
CCCCCCC(=O)N/N=C(\C)Cc1ccccc1	4	8	-14	-3	-3	70*
CC(=O)Nc1ccc(NC(=O)c2c(C)c(-c3ccccc3)nc3ccccc23)cc1	.	-19	.	.	.	.
Cc1cc(=O)oc2cc(OCC(=O)N3CCOCC3)ccc12	0	16	13	13	-11	64*
O=C(Cn1c2ccccc2c(=O)c2ccccc21)N/N=C/c1cc([N+](=O)[O-])ccc1N1CCCCC1	-1	-17	67*	70	-8	43
Cc1ccc(NC(=O)c2cc(-c3ccc(C)o3)nc3ccccc23)cc1	-3	.	-17	-2	1	36
O=S(=O)(c1ccc(NC(=S)NCc2ccncc2)cc1)N1CCCCC1	3	2	-19	-8	.	9
c1ccc(NC2=NCCN2CCCC2CCCC2)cc1	.	12	.	.	.	.
Cc1cccc2cc(-c3nc4c(C)cccn4c3NCc3ccco3)c(=O)[nH]c12	-4	.	-47	-10	-2	-5
O=C(Nc1ccc2nc3ccccc3nc2c1)c1ccccc1	-5	.	33	4	7	81*
Cc1ccc[n+](CC(=O)Nc2ccc(N(C)C)cc2)c1	.	13	.	.	.	.
O=C(O)c1ccccc1Nc1ccnc(Cl)n1	74*	5	-40	-4	.	12
O=C(NN1CCOCC1)c1cc(-c2ccc(Br)cc2)nc2ccccc12	58*	-41	-10	-19	-6	8
O=C(CN1C(=O)c2cccc3cccc1c23)Nc1ccc(S(=O)(=O)N2CCOCC2)cc1	-1	18	90*	-14	4	-148
COc1cc(/C=N/NC(=O)CSc2ccccn2)ccc1OC(C)C	3	2	-9	-3	.	-1
O=C1c2cccnc2C(Nc2cccc(F)c2)N1Cc1ccco1 (configuration not stated)	0	-10	-24	-8	0	3
CC(=O)c1c(C)[nH]c(C(=O)OCc2nnc(-c3ccccc3)o2)c1C	-6	27	51*	1	-2	-15
C=CCc1ccc(O)c(-c2ccc(O)c(CC=C)c2)c1	-3	.	6	3	-3	3
O=C(CCCc1ccccc1)NCCc1ccc(F)cc1	.	-5	.	.	.	.

Compound activity from PubChem BioAssay.
